Results taken from PubChem BioAssay (NCI).
Compounds without any hit were thinned out: in the full panel of roughly 83,000, 20% have a hit.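 Results are percent growth after 48 hours of single-concentration exposure. 100 means growth as in untreated cells, lower positive values show inhibition; negative values down to -100 show cell death.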 Calls of active or inactive are those of the source. Rule for the calls: active = growth percent below 10; inactive = the rest.

Key:
Experiment in all cases: NCI-60 one-dose screen, 48 h (100 = growth as untreated, 0 = no growth, -100 = all killed)
Conditions in all cases: 10 µM unless noted
[1] = test system: NCI-H23 lung
[2] = test system: NCI-H322M lung
[3] = test system: HOP-62 NSCLC
[4] = test system: NCI-H460 lung
[5] = test system: HOP-92 NSCLC
[6] = test system: NCI-H522 lung
[7] = test system: A549/ATCC NSCLC
[8] = test system: 786-0 renal
[9] = test system: COLO 205 colon
[10] = test system: DU-145 prostate
[11] = test system: K-562 leukemia
[12] = test system: MALME-3M melanoma
[13] = test system: MDA-MB-231 breast
[14] = test system: RXF 393 renal
[15] = test system: SF-268 CNS
[16] = test system: SF-295 CNS
[17] = test system: SF-539 CNS
[18] = test system: UACC-257 melanoma
[19] = test system: M14 melanoma
[20] = test system: HCT-15 colon

Measured: growth

Cc1c(C(=O)OCCO)cc(-c2ccc(Cl)cc2)n1-c1ccc(Cl)cc1Cl
inactive: [1] 77.6% | [2] 84.3% | [3] 89.2% | [4] 37.7% | [5] 91.1% | [6] 54.7% | [7] 47.6% | [8] 94.1% | [9] 108% | [10] 62.9% | [11] 33% | [12] 76.2% | [13] 74.2% | [14] 62.8% | [15] 70.4% | [16] 75.3% | [17] 77.5% | [18] 82% | [19] 55.6% | [20] 53.6%

O=c1oc2ccc(-c3ccc(F)cc3F)cc2c(=O)n1-c1ccc(Cl)c(C(F)(F)F)c1
active: [1] 6.77% | [3] 6.97% | [4] 5.36% | [5] -29.4% | [6] -12.4% | [7] 7.35% | [12] 3.35% | [14] -3.32% | [18] -9.78%
inactive: [2] 13.1% | [8] 17.4% | [9] 77.1% | [10] 21% | [11] 10.9% | [13] 56% | [15] 14.5% | [16] 17.4% | [17] 29.4% | [19] 21.5% | [20] 15.8%

CCOc1ccc2c(c1)CN(Cc1ccc(Cl)cc1)CO2
inactive: [1] 80.8% | [2] 69.1% | [4] 40.1% | [5] 43.4% | [6] 72.9% | [7] 18.7% | [9] 76.7% | [10] 38.3% | [11] 57.2% | [12] 30.1% | [13] 35.2% | [15] 24.9% | [18] 70.9% | [19] 55.6% | [20] 70%
active: [3] -7.93% | [8] 6.53% | [14] -3.87% | [16] -7.02% | [17] 1.31%

CN1C(=O)N(C)C2Nn3c(s/c(=C4\C(=O)N(CCc5ccccc5)c5ccccc54)c3=O)=NC21 (centres undefined)
inactive: [1] 72% | [2] 72.6% | [3] 75.9% | [4] 95.4% | [5] 93.2% | [6] 36.7% | [7] 55.6% | [8] 61.8% | [9] 60.1% | [10] 63% | [11] 34.9% | [12] 85.1% | [13] 80.5% | [14] 64.1% | [15] 60.9% | [16] 72% | [17] 48.4% | [18] 62.3% | [19] 57.3% | [20] 44.6%

COc1ccc(-c2nc(-c3ccccn3)c(-c3ccccn3)n2CC(C)C)cc1OC1CCCC1
inactive: [1] 31.2% | [3] 28.3% | [5] 35.2% | [6] 20.8% | [8] 24.5% | [9] 12.1% | [10] 28.7% | [11] 10.4% | [12] 16.5% | [13] 30.8% | [14] 19.3% | [15] 19% | [17] 39% | [18] 28.8% | [19] 20.9% | [20] 33.9%
active: [2] 9.32% | [4] 5.25% | [7] 8.04% | [16] 8.48%

O=C(Nc1ccc(N2CCNCC2)cn1)c1[nH]ncc1Nc1ncnc2sc3c(c12)CCC3
inactive: [1] 10.7% | [2] 63.8% | [3] 76.2% | [5] 37.9% | [6] 35.9% | [9] 22.8% | [14] 18.6% | [15] 37.8% | [16] 104% | [18] 67.8%
active: [4] -59.2% | [7] -51.7% | [8] -85.5% | [10] -52.1% | [11] -65.2% | [12] -47.7% | [13] -48.9% | [17] -51% | [19] -60.7% | [20] -85.6%

O=C(NC(=S)Nc1cccc(NC(=S)NC(=O)c2ccccc2)c1)c1ccccc1
active: [6] -9.46%
inactive: [1] 69.1% | [2] 89% | [3] 52.5% | [4] 46.4% | [5] 34.8% | [7] 57.6% | [8] 76.5% | [9] 56.5% | [10] 77.5% | [11] 68.7% | [12] 55.3% | [13] 56.7% | [14] 85.4% | [15] 56.1% | [17] 70% | [18] 44.7% | [19] 73.5% | [20] 73.5%
